Sampled rows, rich in hits. Any-hit rate of the full collection: about 2.5%.
MEKK2wt PB1 HTS = raises or lowers MEK5 binding to wildtype human MEKK2 PB1 domain. Q9Y2U5. bead flow cytometry, Alexa488-MEK5 binding to MEKK2 WT; actives lie on both sides. binding response (% of control), % at 10 µM. hit rate 1.1% among 290,000. AID 1531; in the data active means binding response below about 67% or above about 130%
MEKK2mut PB1 HTS = signal of MEK5 binding to mutant human MEKK2 PB1 domain; hit rate 0.35% among 290,000; bead flow cytometry, Alexa488-MEK5 binding to MEKK2 mutant; AID 1530; percent response, % at 10 µM; in the data active means percent response above about 24%, passing the limit was not always enough
MEKK3 PB1 HTS = MEKK3-MEK5 PB1 interaction, increase or decrease. Q99759. bead-based flow cytometry, Alexa488-MEK5 binding to MEKK3; actives lie on both sides; 0 = blocked by unlabeled MEK5, 100 = vehicle. binding response (% of control), % at 10 µM. hit rate 1.4% among 290,000. AID 1529;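 active means binding response more than 3 SD above or below the average of its plate-row segment, actives on both sides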;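 further: Alexa488 bead fluorescence after subtracting the streptavidin-only scavenger bead signal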
Target sequence (Q99759 whole entry, looked up): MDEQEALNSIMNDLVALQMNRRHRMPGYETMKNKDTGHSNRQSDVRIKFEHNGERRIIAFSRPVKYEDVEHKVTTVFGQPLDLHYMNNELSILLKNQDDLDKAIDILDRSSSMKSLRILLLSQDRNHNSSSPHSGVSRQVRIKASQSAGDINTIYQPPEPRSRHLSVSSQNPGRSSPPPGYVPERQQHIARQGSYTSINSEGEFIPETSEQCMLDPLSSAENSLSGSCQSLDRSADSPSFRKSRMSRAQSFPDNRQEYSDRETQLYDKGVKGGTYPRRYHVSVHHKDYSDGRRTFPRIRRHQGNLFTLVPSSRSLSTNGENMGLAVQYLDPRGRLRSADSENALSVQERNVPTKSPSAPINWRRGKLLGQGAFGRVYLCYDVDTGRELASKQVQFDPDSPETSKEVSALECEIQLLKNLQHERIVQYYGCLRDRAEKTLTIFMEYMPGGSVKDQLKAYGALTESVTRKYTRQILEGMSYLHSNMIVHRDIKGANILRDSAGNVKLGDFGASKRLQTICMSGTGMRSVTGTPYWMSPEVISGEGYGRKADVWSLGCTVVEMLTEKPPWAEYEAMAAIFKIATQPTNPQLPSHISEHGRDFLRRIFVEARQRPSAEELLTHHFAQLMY
Rce1 inhib = blocks yeast Ras-converting enzyme. hit rate 0.27% among 290,000. yeast membranes, quenched prenylated peptide cleavage fluorescence. Q03530. AID 2563. calls only;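 active means fall in fluorescence gain of 50% or more versus controls, with final raw signal at or below 3038400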;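 further: plate controls were neutral control wells for no effect and wells lacking membranes for full effect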
UBC13 polyUb = human UBC13 polyubiquitination inhibition; P61088; UBC13 polyubiquitin chain formation, TR-FRET; inhibition, % at 20 µM; hit rate 0.47% among 330,000; AID 485273; in the data active means inhibition above about 45%, passing the limit was not always enough
MEKK2wt confirm = raises or lowers MEK5 binding to wildtype human MEKK2, retest; shares compounds with MEKK3 PB1 HTS; bead flow cytometry, Alexa488-MEK5 binding to MEKK2 WT; actives lie on both sides; binding response (% of control), % at 10 µM; hit rate 2.4% among 5,900; in the data active means binding response below about 16% or above about 210%; inactive means in between
MEKK2mut-MEK5 = signal of MEK5 binding to mutant human MEKK2, retest; shares compounds with MEKK3 PB1 HTS; AID 1893; bead flow cytometry, Alexa488-MEK5 binding to MEKK2 mutant; percent response, % at 10 µM; hit rate 2% among 5,900; in the data active means percent response mostly above about 71%, no sharp cut-off; inactive means mostly below about 38%;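 further: higher means compound restores mutant binding toward wildtype level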
MEKK3-MEK5 inh = MEKK3-MEK5 PB1 inhibition, single concentration confirmation | bead flow cytometry, Alexa488-MEK5 binding to MEKK3; stronger effect = lower value | AID 1894 | shares compounds with MEKK3 PB1 HTS | binding response (% of control), % at 10 µM | hit rate 1.8% among 5,900;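 active means binding response below 72% of control, or above a set upper limit, though filed actives all read lower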;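 further: 100% = DMSO only wells and 0% = binding blocked by excess unlabeled MEK5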
Numbers without * were called inactive; i = inactive; · = no result given; [ ] = dose if it differs, or a comment.

SMILES	MEKK2wt PB1 HTS	MEKK2mut PB1 HTS	MEKK3 PB1 HTS	Rce1 inhib	UBC13 polyUb	MEKK2wt confirm	MEKK2mut-MEK5	MEKK3-MEK5 inh
Cc1cccc(CCN2C(N(C)C)=NC[C@@H]2CC(C)C)c1	·	·	·	·	4.1	·	·	·
CCC(C(=O)NC(CC(=O)O)c1ccc(Cl)cc1)c1ccccc1 (configuration not stated)	104.0	0.0	104.0	i	-3.6	·	·	·
COc1nc(-c2ccccc2)ccc1-c1noc(COc2ccccc2)n1	123.0	6.0	132.0*	i	13.5	100.0	0.0	101.0
Cc1c(CCOC(=O)c2cc([N+](=O)[O-])cc([N+](=O)[O-])c2)sc[n+]1CCCCS(=O)(=O)[O-]	91.0	-12.0	93.0	i	1.6	·	·	·
O=C(c1cc(-c2cccc(Cl)c2)nc2ccccc12)N1CCCC1	102.0	8.0	100.0	i	1.1	·	·	·
COc1ccc(OC)c(N/C(=N/C(=S)Nc2ccccc2)Nc2nc(C)cc(C)n2)c1	54.0	-49.0	48.0*[inhibitor]	i	14.9	88.0	-4.0	99.0
CCN(C(=O)CSc1ncccc1C(=O)OC(C)C)c1cccc(C)c1	-3.0*[inhibitor]	-26.0	0.0*[inhibitor]	i	-6.5	104.0	6.0	107.0
COc1ccccc1COC(=O)C(NC(=O)c1ccc(C)cc1)C(C)C (configuration not stated)	·	·	·	·	0.9	·	·	·
CC1(C)CCCC(C)(C)N1CC(O)COCCOc1ccc(Br)cc1 (configuration not stated)	103.0	0.0	90.0	i	6.1	·	·	·
CC(NC(=O)c1cccc(S(=O)(=O)N2CCN(Cc3ccccc3)CC2)c1)c1ccc(Cl)cc1 (configuration not stated)	·	·	·	·	-6.4	·	·	·
Cc1nc(C)c(CCNC(=O)c2ccc(C(F)(F)F)cc2)s1	106.0	1.0	138.0*	i	8.8	102.0	3.0	105.0
COc1ccccc1NC(=O)CNC(=O)c1ccccc1	100.0	4.0	99.0	i	4.5	·	·	·
O=c1c2ccccc2oc2ccc(C#CC3(O)CCCCC3)cc12	104.0	7.0	110.0	i	16.1	·	·	·
Cc1c(NC(=O)C2CC(c3ccc(F)cc3)=NO2)c(=O)n(-c2ccccc2)n1C (configuration not stated)	17.0*[inhibitor]	-38.0	9.0*[inhibitor]	i	0.5	104.0	7.0	102.0
CC(C)NC(=O)CN1C(=O)CSc2ccc(S(=O)(=O)N3CCCC3)cc21	103.0	3.0	96.0	i	-2.5	·	·	·
CCOC(=O)c1cnc2cc(Cl)c(OC)cc2c1NCC1CCCO1 (configuration not stated)	136.0*	13.0	115.0	·	8.2	104.0	-1.0	106.0
CCN(CC)c1c2c(c(C#N)c3nc4ccccc4n13)CCC2	105.0	1.0	69.0*[inhibitor]	i	8.8	103.0	6.0	103.0
O=C1c2ccccc2-c2onc3ccc(NCc4ccco4)c1c23	53.0*[inhibitor]	-18.0	52.0*[inhibitor]	i	i	63.0	-22.0	59.0*
Cc1noc(C)c1-c1ccc2ncnc(NCC3CCCCN3C)c2c1 (configuration not stated)	·	·	·	·	0.6	·	·	·
CC1=C(C(N)=O)C(c2ccccc2)n2nc(-c3ccncc3)nc2N1 (configuration not stated)	118.0	7.0	114.0	i	0.5	·	·	·
O=C(NCc1ccco1)c1ccc(S(=O)(=O)N2CCCCC2)cc1	114.0	0.0	130.0*	i	0.4	106.0	5.0	106.0
COc1cccc(NC(=O)CSc2nc3c(sc4ccccc43)c(=O)n2CCN(C)C)c1	147.0*	28.0	103.0	i	19.0	143.0	26.0	107.0
O=C(NCc1cccs1)c1ccc(Cl)c(S(=O)(=O)N2CCCC2)c1	93.0	-2.0	74.0*[inhibitor]	i	-7.6	105.0	-1.0	103.0
Cc1ccc(N/C=C2\C(=O)N(c3ccc(F)cc3F)C(c3cccnc3)S2(=O)=O)cc1 (configuration not stated)	113.0	27.0	131.0*	i	-9.4	104.0	0.0	101.0
Clc1cccc(N/N=C(\Cc2nc3ccccc3[nH]2)c2ccccc2)c1	138.0*	5.0	138.0*	i	-5.9	120.0	6.0	105.0
C=CCNC(=O)NC(=O)COC(=O)/C(C#N)=C/c1ccc(OC)cc1	88.0	-9.0	87.0	i	15.6	·	·	·
CCN(CC)CC(O)Cn1c(C)c(-c2ccccc2)c2cc([N+](=O)[O-])ccc21 (configuration not stated)	174.0*	30.0*	110.0	i	23.1	165.0	43.0	111.0

Screening data from PubChem.
